# Reference: PubChem BioAssay AID1347076 (National Center for Advancing Translational Sciences (NCATS), 2019)
# Screen size: about 400,000 compounds; about 13,000 (3.2%) were called active. Roughly 18% stayed inconclusive and do not appear here. Calls follow the shape of the dose curve; as a rule, active = well fitted cell-killing curve with a large enough effect; inconclusive = small, poorly fitted or top-dose-only effect, or effect the other way; inactive = flat fitted curve, though single readings scatter. The list comes from a sample in which actives are over-represented; it also holds similar structures and randomly drawn compounds. Where a call stands in place of a potency, no number is given.
# Assay: qHTS assay for MDR1-selective chemotherapeutics: Primary screen using the drug-selected MDR subline cells KB-V1; also: nearly all actives have a fitted effect of over 60% in size
# Settings: KB-V1 MDR cells viability, CellTiter-Glo, 72 h; series mostly up to 46.1 µM
# From the text: A prime difficulty in effectively treating cancer is the development of cellular resistance to multiple structurally unrelated anticancer drugs, a phenomenon known as multidrug resistance (MDR). […] Numerous strategies to overcome P-gp-mediated MDR have been explored, including the design of drugs that evade recognition and efflux, and development of inhibitors to block efflux and restore drug accumulation. […] An alternative approach is to exploit resistance by identifying drugs that target MDR cells over the non-resistant parental cells from which they were selected. […] The development of MDR1-selective agents represents a new strategy for resolving multidrug resistance, as it remains a long-standing clinical challenge for cancer chemotherapy.
# Our goal is to identify compounds that selectively kill P-gp-expressing MDR cells. We will identify MDR1-selective compounds by comparing toxicity of compounds in the screening library against parental, drug-naive (KB-3-1) adenocarcinoma cells as well as their drug-selected MDR sub-line (KB-V1). The differential toxicity of compounds against these two cell lines will be used to identify MDR1-selective compounds, whose cytotoxicity is potentiated, rather than diminished, by P-gp expression. This assay will be utilized to conduct a quantitative high-throughput screen (qHTS) in collaboration with the NIH Chemical Genomics Center to identify selective agents, and probe hits arising from the screen will be validated using secondary assays and characterized through a well-established follow-up research program. This screen was run against the entire NCGC library collection of about 400,000 compounds.
# NIH Molecular Libraries Probe Production Network [MLPCN]
# NIH Chemical Genomics Center [NCGC]
# PI: Michael Gottesman, National Cancer Institute, NIH
# Briefly, 5 microL of media containing either KB-V1 cells (columns 1-2, 4-48) are dispensed into Greiner white, treated solid-bottom 1536-well assay plates (media-only control is added to column 3). Compounds are then transferred via Kalypsys pin tool equipped with 1536-pin array (10 nL slotted pins, V&P Scientific, San Diego, CA). Following addition of compound, the plates are incubated at 37 degrees C for 72 hours. CellTiter-Glo (2.5 µL/well) is then added, and the plates are read in a ViewLux reader (Perkin-Elmer, clear luminescence filter, 1 second exposure, 1x binning) following a 10 minute incubation. All cells are dispensed in DMEM phenol-red free media containing 10% FBS.
# Library plates were screened starting from the lowest and proceeding to the highest concentration. Vehicle-only plates, with DMSO being pin-transferred to columns 5-48, will be inserted uniformly at the beginning and the end of each library in order to monitor and record any shifts in the background, which can be affected by reagent dispensers or loss in enzyme activity over time. Screening data will be corrected, normalized, and concentration-effect relationships will be derived by using publicly-available NCGC, NCATS curve fitting algorithms (http://ncgc.nih.gov/pub/openhts).
# Potency is read from the fitted curve at half-maximal effect.
row,Compound,Potency
1,CCOC(=O)/C(=C\c1ccc([N+](=O)[O-])cc1)C(=O)c1cc(C(C)=O)c(Nc2ccccc2)s1,8.2 µM (active)
2,CC(=O)c1ccc(Nc2nc(C(N)c3ccccc3)cs2)cc1 (configuration not stated),inactive
3,O=C(Cn1cc(C(F)(F)F)ccc1=O)N/N=C/c1ccc(Cl)cc1Cl,inactive
4,CC(C)C(=O)N1CCN(c2nc(-c3ccccc3)c3c(c2C#N)CC(C)(C)OC3)CC1,inactive
5,OCCN1CCN(c2ncnc3c2ncn3[C@H]2CN(Cc3ccco3)C[C@@H](CO)O2)CC1,inactive
6,CC(OC(=O)c1ccc([N+](=O)[O-])cc1)C(=O)NCC1CCCCC1 (configuration not stated),inactive
7,CCC(CC)C(=O)N1CCc2cc(OC)c(OC)cc2C1COc1ccc(F)cc1 (configuration not stated),inactive
8,Cc1ccc(CSc2ccc(S(=O)(=O)N3CCCCC3)cn2)cc1,inactive
9,CCOC(=O)c1c(NC(=O)COC(=O)c2ccc(S(=O)(=O)C(F)F)cc2)sc(C(=O)N(C)C)c1C,inactive
10,O=C(Nc1ccc2nc(SCC(=O)N3CCc4ccccc43)sc2c1)c1ccccc1F,inactive
11,CCCC(=O)Nc1ccc(Cl)c(NC(=O)c2ccc(Br)o2)c1,20.6 µM (active)
12,Cc1c(C(=O)N(C)C)sc2c1c(=O)n(-c1ccc(F)cc1)c(=O)n2CC(=O)N(C)c1ccccc1,inactive
13,Nc1c(C(=O)Nc2ccc3c(c2)OCCO3)nnn1Cc1ccccc1,inactive
14,O=[N+]([O-])c1cc(C(F)(F)F)ccc1NN=C1CCCC1,inactive
15,O=C(Nc1cccc(S(=O)(=O)N2CCCCC2)c1)c1ccc2c(c1)OCO2,3.26 µM (active)
16,CCc1nc2c(OCc3ccccc3)cccn2c1N(C)C(=O)c1ccco1,inactive
17,CSc1ncccc1C(=O)N1CCCC(Nc2ccc(F)c(F)c2)C1 (configuration not stated),inactive
18,CN(C)c1nc(-c2cccnc2)nc(-c2ccc(Cl)cc2)c1C#N,inactive
19,O=C(OCc1ccccc1)N1CCC2CC1c1ccc(-c3ccc4c(c3)OCO4)cc12 (configuration not stated),inactive
20,CCOc1ccc(Nc2nc3c(S(=O)(=O)c4cccc(Cl)c4)nnn3c3ccsc23)cc1,inactive
21,COc1ccc(C(=O)NC(=S)NNC(=O)c2c(-c3ccccc3)noc2C)cc1,6.51 µM (active)
22,CC1Cc2[nH][nH]c(=O)c2C(C2CCCC2)O1 (configuration not stated),inactive
23,CCOC(=O)N1CCC(NC(=O)c2ccc3nc(N4CCOCC4)sc3c2)CC1,3.66 µM (active)
24,O=C(NCc1ccco1)c1cc2sccc2n1Cc1ccc(F)cc1,16.4 µM (active)
25,Fc1ccccc1COc1cccc2cccnc12,inactive
26,COC(C(=O)NCc1ccccc1C)c1ccccc1 (configuration not stated),inactive
27,COc1ccc(C(C(=O)NC2CCCCC2)N(C(=O)CCl)c2ccccc2Cl)cc1 (configuration not stated),inactive
